CYP2C19 act: activators of human cytochrome P450 2C19. P33261. recombinant CYP2C19, luciferin-H EGE luminescence; hits give high values; 0 = fully inhibited enzyme, 1 = untreated enzyme. activation factor at 5 µM. 96,000 tested, under 10 active;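 active means activation factor of at least 2 at 5 µM in the primary screen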;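 further: 0 = wells with 2.5 mM tranylcypromine and 1 = vehicle-only wells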
CYP2C9 inhib: blocks human cytochrome P450 2C9; P11712; CYP2C9 Supersomes, luciferin-H conversion, luminescence; inhibition, % at 5 µM; hit rate 20% among 96,000;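 active means blocking of liver enzyme CYP2C9 beyond about 50% at 5 µM, limit read from the data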
Target sequence (P11712 whole entry, looked up): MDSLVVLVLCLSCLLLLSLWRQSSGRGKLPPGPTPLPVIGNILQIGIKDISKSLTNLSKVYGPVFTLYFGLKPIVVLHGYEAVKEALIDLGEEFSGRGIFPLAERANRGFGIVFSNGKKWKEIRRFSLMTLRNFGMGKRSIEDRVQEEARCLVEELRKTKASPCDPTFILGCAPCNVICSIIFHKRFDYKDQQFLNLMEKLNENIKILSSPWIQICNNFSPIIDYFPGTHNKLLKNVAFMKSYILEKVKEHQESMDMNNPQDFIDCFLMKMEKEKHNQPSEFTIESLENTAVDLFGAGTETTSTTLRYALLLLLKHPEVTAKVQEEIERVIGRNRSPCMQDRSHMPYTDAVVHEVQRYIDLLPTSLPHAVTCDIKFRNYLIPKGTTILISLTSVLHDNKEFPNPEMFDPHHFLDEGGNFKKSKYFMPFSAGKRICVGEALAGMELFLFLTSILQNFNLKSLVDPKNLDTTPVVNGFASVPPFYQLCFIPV
CYP2C9 activ: increases human cytochrome P450 2C9 activity; hit rate 1.4% among 96,000; activation factor at 5 µM; recombinant CYP2C9, luciferin-H conversion, luminescence; hits give high values; factor 1 = untreated enzyme, 0 = blocked;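 active means activation factor of 2 or more for CYP2C9 at a 5 µM dose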;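 further: 0 = sulfaphenazole-blocked wells and 1 = vehicle-only wells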
EphB4 antag: blocks human EphB4 binding to ephrin-B2 | P54760 | EphB4 LBD / TNYL-RAW-Alexa532 peptide, fluorescence polarization | inhibition, % at 7 µM | hit rate 0.15% among 97,000;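 active means inhibition above the screen-wide mean inhibition plus 3 SD, cut at about 15% in these data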;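 further: 0% = DMSO wells and 100% = excess unlabeled TNYL-RAW peptide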
CYP2C19 inh: inhibitors of human CYP2C19 | hit rate 21% among 96,000 | P33261 | CYP2C19 Supersomes, luciferin-H EGE luminescence, 30 min | inhibition, % at 5 µM;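 active means CYP2C19 inhibition above a set limit at 5 µM in the primary screen, cut at about 50% in these data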;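 further: plate controls were negative control wells for no effect and 2.5 mM tranylcypromine positive control for full effect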
* = called active by the depositor; · = not tested or not shown. Hits are enriched below; roughly 27% of the tested compounds scored in any of these assays.

SMILES	CYP2C19 act	CYP2C9 inhib	CYP2C9 activ	EphB4 antag	CYP2C19 inh
COc1ccc(NC(=O)C2CCCCN2N)cc1OC (stereo not drawn)	·	·	·	-10.9	·
COc1cc(OC)c(NC(=O)c2ccoc2C)cc1Cl	0.7	-1.9	1	-2.9	32.2
Cc1ccc2cccc(S(=O)(=O)Nc3ccc4c(c3)OCO4)c2n1	0	25.1	0.7	4.7	100.0*
Clc1ccc(OCCSc2ncccn2)cc1	0.7	20.3	0.8	5.2	28.7
Cc1cc(=O)oc2cc(OCC(=O)OCC(=O)NCc3ccc4c(c3)OCO4)ccc12	0.6	-63.0	1.6	2.2	39.0
CCn1c(O)c(/C=N/n2cnnc2)sc1=S	0.4	53.8*	0.5	-1.7	62.3*
CCC(C)(C)n1nnnc1C(c1ccc(C)cc1)N1CCCC1 (stereo not drawn)	0.7	32.3	0.7	-6.1	34.2
CCC(=O)N1CCc2cc(Br)cc(S(=O)(=O)CCC(=O)NCCc3ccccc3)c21	0.7	71.5*	0.3	-6.1	29.1
C/C(=N\NS(=O)(=O)c1ccc(Cl)cc1)c1ccc(O)cc1	0.2	77.5*	0.2	2.0	83.0*
COc1ccccc1C1CC(=O)NC(SCC(=O)Nc2ccccc2)=C1C#N (stereo not drawn)	0.2	40.5	0.6	-0.6	76.0*
Cc1nn(CC(=O)O)c(=O)c2ccccc12	1	-5.8	1.1	0.9	-0.2
CCOc1cc(N2CCOCC2)c(OCC)cc1NC(=O)Cc1cccc2ccccc12	0.5	41.5	0.6	-3.2	54.6*
Cc1cc2c(c(=O)n1Cc1ccc3c(c1)OCO3)C(c1cccnc1)C(C#N)=C(N)O2 (stereo not drawn)	0.7	51.7*	0.5	-17.8	28.5
CCCCn1c(-c2nn(C)cc2Cl)n[nH]c1=S	0.5	21.4	0.8	-5.0	52.5*
CCC(=O)Nc1ccc(NC(=O)CSc2nnnn2CC)cc1C	0.9	6.5	0.9	-1.9	9.4
CCOC(=O)N1CCN(C(=O)CS(=O)(=O)c2cn(Cc3ccccc3Cl)c3ccccc23)CC1	0.9	30.4	0.7	0.5	14.4
CCOC(=O)c1[nH]c2ccc(F)cc2c1NC(=O)Nc1ccccc1OC	1.2	-9.2	1.1	-10.9	-17.3
CN(C(=O)c1ccc2c(c1)OCO2)C1(C(=O)NC2CCCCC2)CCCCC1	0.9	13.5	0.9	0.3	8.0
O=C(/C=C/c1ccco1)NC(=S)Nc1cccc(-c2nc3ccccc3s2)c1	·	·	·	-3.2	·
Cc1ccccc1NC(=O)COc1nsnc1N1CCOCC1	0.4	14.8	0.9	4.1	60.2*
O=C1CCCc2c1[nH]c1ccc(Cl)cc21	·	·	·	0.0	·
O=C(Nc1nc2n(n1)C(c1ccccc1)C=C(c1ccccc1)N2)c1ccco1 (stereo not drawn)	0.7	72.9*	0.3	-7.3	31.4
COc1cc(OC)cc(-n2nnnc2SCC(=O)N2CCCC2)c1	0.7	-31.6	1.3	2.0	32.6
CC1(C)NC(=O)N(CC(O)CN2C(=O)NC(C)(C)C2=O)C1=O	1	1.1	1	6.8	-4.7
Cc1ccc(N2C(=O)C3CC(c4ccccc4)=C4C5C=CC(C6C(=O)N(c7ccc(C)cc7C)C(=O)C56)C4C3C2=O)c(C)c1 (stereo not drawn)	0.9	84.8*	0.2	3.6	13.3
SMILES	CYP2C19 act	CYP2C9 inhib	CYP2C9 activ	EphB4 antag	CYP2C19 inh
COC(=O)C(Cc1cnc(Cl)s1)(C(=O)OC)c1ccc([N+](=O)[O-])cc1	0.1	73.3*	0.3	1.6	91.4*
Cc1ccc(Cc2c(C)nc3nc(SCC(=O)NCc4ccco4)nn3c2C)cc1	0.7	55.9*	0.4	8.9	28.2
Cc1ccc(C)c(NC(=O)C(C)CC2COCCO2)c1 (stereo not drawn)	1	-8.3	1.1	-6.9	0.1
O=C(CCCN=C1NS(=O)(=O)c2ccccc21)OCC(=O)N1CCc2ccccc21	0.9	30.9	0.7	-3.4	9.1
O=C(NCCSc1ccccc1)c1cncc(Br)c1	0.6	3.1	1	5.9	35.1
Cc1sc(-n2c(C)cc(/C=N/n3cnnc3)c2C)c(C#N)c1C	0.1	82.9*	0.2	-4.5	89.4*
COCCn1c(=O)[nH]c2cc(C(=O)NCCCN3CCN(c4ccc(F)cc4)CC3)ccc2c1=O	0.9	14.5	0.9	5.0	11.1
COC(=O)c1cc(OC)c(OC)cc1NC(=O)c1ccc(OC)cc1	1	-12.1	1.1	-1.2	-0.7
O=C(C1CCC1)N1CCC(c2nc3c(nnn3Cc3c(F)cccc3Cl)c(=O)[nH]2)CC1	0.8	71.2*	0.3	-4.0	17.8
CC(C)c1nc2oc3c(NCC4CCCO4)ncnc3c2c2c1COC(C)(C)C2 (stereo not drawn)	0.9	20.1	0.8	-6.0	7.8
c1ccc(N2CCN(Cc3nnnn3C3CCCCC3)CC2)cc1	0.4	87.2*	0.1	0.8	63.7*
CC(C)CC(NC(N)=O)C(=O)OCC(=O)NC(=O)NC1CCCC1 (stereo not drawn)	0.4	14.8	0.9	1.8	57.2*
O=S(=O)(c1cccc(C(F)(F)F)c1)N1CCC(c2cc(-c3cccc4ccccc34)n[nH]2)CC1	0.9	9.0	0.9	-0.4	6.0
CCOC(=O)c1c(NC(=O)CC2Nc3cc(C)c(C)cc3NC2=O)sc(C)c1C (stereo not drawn)	0.6	68.6*	0.3	-8.8	43.7
O=S(=O)(c1ccc2c(c1)OCCO2)N1CCC(n2cnc3cc(F)ccc32)CC1	0.2	43.2	0.6	-4.8	78.4*
COc1ccc(CCNC(=O)C2CCN(C(=O)N(C)C)CC2)cc1OC	0.9	-12.5	1.1	6.8	6.9
COc1ccc(C(NC(C)=O)c2ccc3cccnc3c2O)c(OC)c1 (stereo not drawn)	0.4	41.0	0.6	·	58.5*
CCOC(=O)C1CSc2[nH]c(=O)sc2C1c1ccccc1 (stereo not drawn)	0.2	61.8*	0.4	-1.2	81.4*
O=C(Cn1c(=O)oc2cc(S(=O)(=O)N3CCCCC3)ccc21)N1CCc2ccccc21	1.1	-68.7	1.7	1.8	-11.8
Cc1nnc(SCC(=O)Nc2sc3c(c2C#N)CCCCC3)n1N	1	2.6	1	0.8	1.2
COc1cccc(CSc2nnc(CSc3nc4nc(C)cc(C)n4n3)s2)c1	0	44.0	0.6	-4.5	97.8*
Cc1cc(=O)[nH]c(N2CCc3ccccc3C2)n1	0.7	-12.9	1.1	-1.0	27.5
COC(=O)c1ccc(C)c(NC(=O)Cc2coc3cc(OC)ccc23)c1	0	97.9*	0	4.7	95.1*
CCCN(c1ccc(C(C)C)cc1)S(=O)(=O)c1c(C)noc1C	0.6	81.5*	0.2	-6.0	38.4
Cc1ccc(S(=O)(=O)N(C)CC(=O)OCc2nnc(-c3ccccc3)o2)cc1	1	-3.6	1	-0.5	4.1
CCOc1ccc(NC(=O)CN(C)S(=O)(=O)c2cccs2)cc1	0.8	-31.9	1.3	-6.2	20.5
Cc1cccc(NC(=S)NC(NC(=O)c2ccco2)C(Cl)(Cl)Cl)c1 (stereo not drawn)	0.7	83.6*	0.2	-0.4	29.4
COc1ccc(OC)c(NC(=O)CSc2ccccc2)c1	0.4	-37.8	1.4	-5.4	57.4*
COc1ccccc1Nc1nc(-c2sc(NC(=O)C(C)(C)C)nc2C)cs1	0.9	40.2	0.6	-3.8	11.6
O=C(NC1CCCCC1)C(c1ccccc1)N(Cc1ccco1)C(=O)Cn1cnc2ccccc21 (stereo not drawn)	·	·	·	-8.1	·

Source: PubChem (several laboratories)
